{
  "source": "the supplement of paper PMC8007513",
  "system": "Trichoderma virens ATCC 9645",
  "assay": "growth yield (OD600) with compound + IPBC relative to untreated control; higher = less growth inhibition",
  "conditions": "compound concentration: 100 uM, IPBC concentration: 200 ng/ml",
  "summary_of_the_method": "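Trichoderma virens ATCC 9645 spores at 15,000 spores ml^−1 in potato dextrose broth were exposed in 96-well plates to library compounds at 100 μM final, with or without a biocide at 200 ng ml^−1. After growth at 30 °C, OD600 was read at 40 h and 72 h. Values are growth relative to the control without either agent, averaged over duplicate screens.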",
  "note": "Structures can show the parent of a compound that is named as a salt. ± gives the standard error. Among all 1,300 compounds or so, about 130 (10%) showed an effect of 50% or more. This is one part of a sample in which strong results are shown more often than they occur.",
  "data": [
    {"smiles": "C=CCN1CC[C@]23c4c5ccc(O)c4O[C@H]2C(=O)CC[C@@]3(O)[C@H]1C5", "note": "[Naloxone hydrochloride] + CCCCNC(=O)OCC#CI [3-iodo-2-propynyl butylcarbamate (IPBC)]", "values": [
      {"measurement": "growth yield", "setting": "40 h", "value": "98.2 ± 3.5", "unit": "%"},
      {"measurement": "growth yield", "setting": "72 h", "value": "101 ± 3.5", "unit": "%"}
    ]},
    {"smiles": "C[C@H](Cc1cc2c(c(C(N)=O)c1)N(CCCO)CC2)NCCOc1ccccc1OCC(F)(F)F", "note": "[Silodosin] + CCCCNC(=O)OCC#CI [3-iodo-2-propynyl butylcarbamate (IPBC)]", "values": [
      {"measurement": "growth yield", "setting": "40 h", "value": "87 ± 1.3", "unit": "%"},
      {"measurement": "growth yield", "setting": "72 h", "value": "92.6 ± 0.94", "unit": "%"}
    ]},
    {"smiles": "COc1cccc(OC)c1C(=O)N[C@@H]1C(=O)N2[C@@H]1SC(C)(C)[C@@H]2C(=O)O", "note": "[Methicillin sodium] + CCCCNC(=O)OCC#CI [3-iodo-2-propynyl butylcarbamate (IPBC)]", "values": [
      {"measurement": "growth yield", "setting": "40 h", "value": 89.3, "unit": "%"},
      {"measurement": "growth yield", "setting": "72 h", "value": "90.7 ± 2", "unit": "%"}
    ]},
    {"smiles": "CN1CCC(=C2c3ccccc3CCc3cccnc32)CC1", "note": "[Azatadine maleate] + CCCCNC(=O)OCC#CI [3-iodo-2-propynyl butylcarbamate (IPBC)]", "values": [
      {"measurement": "growth yield", "setting": "40 h", "value": "99.6 ± 2.4", "unit": "%"},
      {"measurement": "growth yield", "setting": "72 h", "value": "97.43 ± 0.94", "unit": "%"}
    ]},
    {"smiles": "C[C@]12CC[C@H]3[C@@H](CCC4=CC(=O)CC[C@@H]43)[C@@H]1CC[C@@H]2O", "note": "[Nandrolone] + CCCCNC(=O)OCC#CI [3-iodo-2-propynyl butylcarbamate (IPBC)]", "values": [
      {"measurement": "growth yield", "setting": "40 h", "value": "61.2 ± 3.3", "unit": "%"},
      {"measurement": "growth yield", "setting": "72 h", "value": "83.7 ± 4.8", "unit": "%"}
    ]},
    {"smiles": "C=C(C)[C@@H]1[C@H]2OC(=O)[C@@H]1[C@]1(O)C[C@H]3O[C@]34C(=O)O[C@H]2[C@]14C", "note": "[Picrotoxinin] + CCCCNC(=O)OCC#CI [3-iodo-2-propynyl butylcarbamate (IPBC)]", "values": [
      {"measurement": "growth yield", "setting": "40 h", "value": "96.3 ± 11", "unit": "%"},
      {"measurement": "growth yield", "setting": "72 h", "value": "97.1 ± 8.2", "unit": "%"}
    ]},
    {"smiles": "COc1ccc(C(=O)c2ccccc2)c(O)c1", "note": "[Oxybenzone] + CCCCNC(=O)OCC#CI [3-iodo-2-propynyl butylcarbamate (IPBC)]", "values": [
      {"measurement": "growth yield", "setting": "40 h", "value": "45.3 ± 4.9", "unit": "%"},
      {"measurement": "growth yield", "setting": "72 h", "value": "71.1 ± 6.1", "unit": "%"}
    ]},
    {"smiles": "Clc1ccc2c(c1)CCc1cccnc1C2=C1CCNCC1", "note": "[Desloratadine] + CCCCNC(=O)OCC#CI [3-iodo-2-propynyl butylcarbamate (IPBC)]", "values": [
      {"measurement": "growth yield", "setting": "40 h", "value": "56.2 ± 0.64", "unit": "%"},
      {"measurement": "growth yield", "setting": "72 h", "value": "89.7 ± 1.4", "unit": "%"}
    ]},
    {"smiles": "COc1ccc(C(=O)CC(=O)c2ccc(C(C)(C)C)cc2)cc1", "note": "[Avobenzone] + CCCCNC(=O)OCC#CI [3-iodo-2-propynyl butylcarbamate (IPBC)]", "values": [
      {"measurement": "growth yield", "setting": "40 h", "value": "67.83 ± 0.16", "unit": "%"},
      {"measurement": "growth yield", "setting": "72 h", "value": "71.84 ± 0.1", "unit": "%"}
    ]},
    {"smiles": "Fc1ccc(C(OCCN2CCN(CCCc3ccccc3)CC2)c2ccc(F)cc2)cc1", "note": "+ CCCCNC(=O)OCC#CI [3-iodo-2-propynyl butylcarbamate (IPBC)]", "values": [
      {"measurement": "growth yield", "setting": "40 h", "value": "13.3 ± 4.8", "unit": "%"},
      {"measurement": "growth yield", "setting": "72 h", "value": "65.3 ± 6.4", "unit": "%"}
    ]},
    {"smiles": "CN(C)[C@@H]1C(O)=C(C(N)=O)C(=O)[C@@]2(O)C(O)=C3C(=O)c4c(O)ccc(Cl)c4[C@@](C)(O)[C@H]3C[C@@H]12", "note": "[Chlortetracycline hydrochloride] + CCCCNC(=O)OCC#CI [3-iodo-2-propynyl butylcarbamate (IPBC)]", "values": [
      {"measurement": "growth yield", "setting": "40 h", "value": "77.2 ± 0.64", "unit": "%"},
      {"measurement": "growth yield", "setting": "72 h", "value": "84.3 ± 2.1", "unit": "%"}
    ]},
    {"smiles": "COc1cc(NS(=O)(=O)c2ccc(N)cc2)nc(OC)n1", "note": "[Sulfadimethoxine] + CCCCNC(=O)OCC#CI [3-iodo-2-propynyl butylcarbamate (IPBC)]", "values": [
      {"measurement": "growth yield", "setting": "40 h", "value": "116.3 ± 0.95", "unit": "%"},
      {"measurement": "growth yield", "setting": "72 h", "value": "114 ± 1.6", "unit": "%"}
    ]},
    {"smiles": "Nc1ccc(C(=O)O)c(O)c1", "note": "[4-aminosalicylic acid] + CCCCNC(=O)OCC#CI [3-iodo-2-propynyl butylcarbamate (IPBC)]", "values": [
      {"measurement": "growth yield", "setting": "40 h", "value": "87.36 ± 0.32", "unit": "%"},
      {"measurement": "growth yield", "setting": "72 h", "value": "94.18 ± 0.42", "unit": "%"}
    ]},
    {"smiles": "O=c1[nH]c2ccccc2n1C1CCN(CCCC(c2ccc(F)cc2)c2ccc(F)cc2)CC1", "note": "[Pimozide] + CCCCNC(=O)OCC#CI [3-iodo-2-propynyl butylcarbamate (IPBC)]", "values": [
      {"measurement": "growth yield", "setting": "40 h", "value": "111 ± 8.3", "unit": "%"},
      {"measurement": "growth yield", "setting": "72 h", "value": "136 ± 2.7", "unit": "%"}
    ]},
    {"smiles": "O=C(O)c1cc(-c2ccc(F)cc2F)ccc1O", "note": "[Diflunisal] + CCCCNC(=O)OCC#CI [3-iodo-2-propynyl butylcarbamate (IPBC)]", "values": [
      {"measurement": "growth yield", "setting": "40 h", "value": "57.8 ± 1.6", "unit": "%"},
      {"measurement": "growth yield", "setting": "72 h", "value": "80.65 ± 0.32", "unit": "%"}
    ]},
    {"smiles": "C=C1CC[C@@]2(O)[C@H]3Cc4ccc(O)c5c4[C@@]2(CCN3CC2CC2)[C@H]1O5", "note": "[Nalmefene hydrochloride] + CCCCNC(=O)OCC#CI [3-iodo-2-propynyl butylcarbamate (IPBC)]", "values": [
      {"measurement": "growth yield", "setting": "40 h", "value": "104 ± 15", "unit": "%"},
      {"measurement": "growth yield", "setting": "72 h", "value": "103 ± 8.3", "unit": "%"}
    ]},
    {"smiles": "COc1ccccc1O", "note": "[Guaiacol] + CCCCNC(=O)OCC#CI [3-iodo-2-propynyl butylcarbamate (IPBC)]", "values": [
      {"measurement": "growth yield", "setting": "40 h", "value": "94.7 ± 1.6", "unit": "%"},
      {"measurement": "growth yield", "setting": "72 h", "value": "98 ± 1.5", "unit": "%"}
    ]},
    {"smiles": "CC(=O)Oc1ccccc1C(=O)O", "note": "[Acetylsalicylic acid] + CCCCNC(=O)OCC#CI [3-iodo-2-propynyl butylcarbamate (IPBC)]", "values": [
      {"measurement": "growth yield", "setting": "40 h", "value": "107 ± 4.9", "unit": "%"},
      {"measurement": "growth yield", "setting": "72 h", "value": "104 ± 5.5", "unit": "%"}
    ]},
    {"smiles": "Clc1ccc(C(OCCN2CCCCC2)c2ccccc2)cc1", "note": "(centres undefined) [Cloperastine hydrochloride] + CCCCNC(=O)OCC#CI [3-iodo-2-propynyl butylcarbamate (IPBC)]", "values": [
      {"measurement": "growth yield", "setting": "40 h", "value": "78.6 ± 0.79", "unit": "%"},
      {"measurement": "growth yield", "setting": "72 h", "value": "95.1 ± 2", "unit": "%"}
    ]},
    {"smiles": "COc1ccc(C(=O)c2ccccc2O)c(O)c1", "note": "[Dioxybenzone] + CCCCNC(=O)OCC#CI [3-iodo-2-propynyl butylcarbamate (IPBC)]", "values": [
      {"measurement": "growth yield", "setting": "40 h", "value": "23.67 ± 0.16", "unit": "%"},
      {"measurement": "growth yield", "setting": "72 h", "value": "48.35 ± 0.1", "unit": "%"}
    ]},
    {"smiles": "CN(C)CCc1c[nH]c2ccc(C[C@H]3COC(=O)N3)cc12", "note": "[Zolmitriptan] + CCCCNC(=O)OCC#CI [3-iodo-2-propynyl butylcarbamate (IPBC)]", "values": [
      {"measurement": "growth yield", "setting": "40 h", "value": "93.2 ± 4", "unit": "%"},
      {"measurement": "growth yield", "setting": "72 h", "value": "96.3 ± 4", "unit": "%"}
    ]},
    {"smiles": "C[N+]1(C)CCOC(O)(c2ccc(-c3ccc(C4(O)C[N+](C)(C)CCO4)cc3)cc2)C1", "note": "(centres undefined) [Hemicholinium bromide] + CCCCNC(=O)OCC#CI [3-iodo-2-propynyl butylcarbamate (IPBC)]", "values": [
      {"measurement": "growth yield", "setting": "40 h", "value": "19.1 ± 0.64", "unit": "%"},
      {"measurement": "growth yield", "setting": "72 h", "value": "69.4 ± 1.5", "unit": "%"}
    ]},
    {"smiles": "CC(=O)S[C@@H]1CC2=CC(=O)CC[C@]2(C)[C@H]2CC[C@@]3(C)[C@@H](CC[C@@]34CCC(=O)O4)[C@H]12", "note": "[Spironolactone] + CCCCNC(=O)OCC#CI [3-iodo-2-propynyl butylcarbamate (IPBC)]", "values": [
      {"measurement": "growth yield", "setting": "40 h", "value": "85.3 ± 9.1", "unit": "%"},
      {"measurement": "growth yield", "setting": "72 h", "value": "91.1 ± 7", "unit": "%"}
    ]},
    {"smiles": "CC[C@]12CCCN3CCc4c(n(c5ccccc45)[C@@](O)(C(=O)OC)C1)[C@@H]32", "note": "[Vincamine] + CCCCNC(=O)OCC#CI [3-iodo-2-propynyl butylcarbamate (IPBC)]", "values": [
      {"measurement": "growth yield", "setting": "40 h", "value": "86.2 ± 1.4", "unit": "%"},
      {"measurement": "growth yield", "setting": "72 h", "value": "91 ± 1.7", "unit": "%"}
    ]},
    {"smiles": "CC[N+](C)(CC)CCOC(=O)C1c2ccccc2Oc2ccccc21", "note": "[Methantheline bromide] + CCCCNC(=O)OCC#CI [3-iodo-2-propynyl butylcarbamate (IPBC)]", "values": [
      {"measurement": "growth yield", "setting": "40 h", "value": "82 ± 1.9", "unit": "%"},
      {"measurement": "growth yield", "setting": "72 h", "value": "88.5 ± 2.1", "unit": "%"}
    ]},
    {"smiles": "CC(N)C12CC3CC(CC(C3)C1)C2", "note": "(centres undefined) [Rimantadine Hydrochloride] + CCCCNC(=O)OCC#CI [3-iodo-2-propynyl butylcarbamate (IPBC)]", "values": [
      {"measurement": "growth yield", "setting": "40 h", "value": "82.76 ± 0.16", "unit": "%"},
      {"measurement": "growth yield", "setting": "72 h", "value": "89.04 ± 0.1", "unit": "%"}
    ]},
    {"smiles": "CCOC(=O)N1CCC(=C2c3ccc(Cl)cc3CCc3cccnc32)CC1", "note": "[Loratadine] + CCCCNC(=O)OCC#CI [3-iodo-2-propynyl butylcarbamate (IPBC)]", "values": [
      {"measurement": "growth yield", "setting": "40 h", "value": "17.3 ± 4", "unit": "%"},
      {"measurement": "growth yield", "setting": "72 h", "value": "58.7 ± 2.5", "unit": "%"}
    ]}
  ]
}
